Experimental data published in PubChem BioAssay (NCI).
Where “and” joins values, the source holds several entries; their conditions need not be identical. Equal entries are not always repeated. This is part of a sample that, as a whole, favours compounds with a hit. Of some 83,000 tested, about 20% had one in any assay.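 Cells were grown in 96-well plates and exposed to the test compound at a single concentration for 48 hours; results are reported as percent growth, with values below 10 considered active.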 Values without a mark were called inactive. Calls of active or inactive are those of the source.

Tested on: MDA-MB-468 breast
Assay: NCI-60 one-dose screen, 48 h (100 = growth as untreated, 0 = no growth, -100 = all killed)
Conditions: 10 µM unless noted

Row | Structure (SMILES) | growth
1 | CN(C)c1ccc(/C=C/C(=O)c2ccccc2)cc1 | 90.3%
2 | COc1ccc(S(=O)(=O)NCCCNc2nccc(-c3cn(C(C)(C)C)nc3-c3ccc(Cl)c(OC)c3)n2)cc1 | 76.8%
3 | COc1ccc2oc3cc(NCCN(C)C)ccc3c(=O)c2c1 | 103% and 88.7%
4 | Cc1c(C)c([N+](=O)[O-])c(C)c([N+](=O)[O-])c1C | 97.6%
5 | CCCCCCCCCCCCCCCCCC1=NCCN1CCOC1=C(Cl)C(=O)c2ccccc2C1=O | -50.1% (active)
6 | CCOC(=O)c1c(C(F)(F)F)n([O-])c2ccc(OC)cc2[n+]1=O | -22.2% (active)
7 | FCc1ncc(-c2ccc(C(F)(F)F)cc2)c(NC2CCCCCC2)n1 | 24.8% [100 µM]
8 | O=C(Cn1nnc2ccccc21)Nc1ccc(-c2nc3ccccc3s2)cc1 | -23.8% (active)
9 | O=S(=O)(Nc1ncccn1)c1ccc(Nc2ccc3nnc(-c4ccncc4)n3n2)cc1 | 103%
10 | C=C1C(=O)C2CCN1CC2 | 101%
11 | Cc1cc2c(C)c3cc(C)c(N)cc3nc2cc1N | -5.78% (active)
12 | Cc1ccc(S(=O)(=O)Nc2cc(Sc3ccccc3)c(O)c3ccccc23)cc1 | -53.9% (active)
13 | O=C(CO[N+](=O)[O-])Nc1ccc(C(=O)/C=C/c2ccc3c(c2)OCO3)cc1 | 91.9%
14 | CCCOC(=O)c1ccc([N+](=O)[O-])o1 | 113%
15 | COc1ccc(COC(C)=O)cc1 | 108%
16 | COc1ccc(C2(O)CCCCC2)cc1 | 95.2%
17 | COc1ccc(NC(=O)c2sc3nc(-c4cnccn4)cc(-c4cccs4)c3c2N)cc1 | 89%
18 | COc1ccc(CN2c3ccccc3Sc3ccccc32)c(C(F)(F)F)c1 | 18.8%
19 | Cc1cccc2c3c(sc12)C(c1ccc(Cl)cc1)C(C#N)=C(N)O3 (stereo not given) | 17.3%
20 | O=C1c2c(c3c4cc(F)ccc4oc3c3[nH]c4ccccc4c23)C(=O)N1O | -5.83% (active)

Row | Structure (SMILES) | growth
21 | O=C1/C(=C/c2ccccc2)CCc2nc3ccccc3c(/C=C/c3ccc(Cl)cc3)c21 | 83.5%
22 | Cc1[nH]cnc1/C=C1\SC(N2CCCCC2)=NC1=O | 101%
23 | O=C1CNCCN1 | 106%
24 | CC1(C)CC[C@]2(c3nnc(-c4ccncc4)o3)CC[C@]3(C)C(=CC[C@@H]4[C@@]5(C)CCC(=O)C(C)(C)[C@@H]5CC[C@]43C)[C@@H]2C1 | 80%
25 | COc1ccc(CNC(=O)C(O)C(Cc2ccccc2)NC(=O)c2[nH]c3ccccc3c(=O)c2C)cc1OC (stereo not given) | 102%
26 | CCCCCCN(CCCCCC)c1ccc(/C=C2/SC(=O)NC2=O)c(C)c1 | 80.6%
27 | COc1cc(-c2cc(/C=C3\C(=O)Nc4ccc(Cl)cc43)[nH]n2)cc(OC)c1OC | 67.7%
28 | CCC(N)(C(=O)O)c1ccc(F)cc1 (stereo not given) | 105%
29 | CCCCCCCCCCCC[N+](C)(C)Cc1ccccc1 | -26.4% (active)
30 | COc1ccc(/C(C)=C(\c2ccc(Cl)cc2)c2ccc(OCCCN(C)C)cc2)cc1 | 82.7%
31 | CCN(CC)CC(C)Nc1ccc(C)c2sc3ccccc3c(=O)c12 (stereo not given) | 57.7%
32 | Nc1nc(N)c2c(n1)NC(c1sc(Cl)nc1Cl)CC(c1ccccc1)=N2 (stereo not given) | -2.14% (active)
33 | OCCN1CCCN(CCCN2c3ccccc3Sc3ccc(C(F)(F)F)cc32)CC1 | 39.6%
34 | Cc1c(NC(=O)CSc2nc3sc4c(c3c(=O)n2-c2ccc(Cl)cc2)CCCC4)c(=O)n(-c2ccccc2)n1C | 89.8%
35 | COc1cc(/C=C/C(=O)/C=C(O)/C=C/c2ccc(OC(=O)C34CC5CC(CC(C5)C3)C4)c(OC)c2)ccc1OC(=O)C12CC3CC(CC(C3)C1)C2 | 108%
36 | COc1cc(N2CCC(N3CCN(C)CC3)CC2)ccc1Nc1ncnc(Nc2ccccc2S(=O)(=O)C(C)C)n1 | 110%
37 | Nc1nc(=S)c2ncn(C3OC(COC(=O)c4ccc(Cl)cc4)C(OC(=O)c4ccc(Cl)cc4)C3OC(=O)c3ccc(Cl)cc3)c2[nH]1 (stereo not given) | 23.6%
38 | COc1ccc(S(=O)(=O)N(Cc2ccc3c(n2)C=CC(C)(C)O3)C2CCC2)cc1OC | -8.27% (active)
39 | C=CCn1c(SCC(=O)c2ccc(OC)cc2)nnc1-c1ccc(OC)cc1 | 90.6%
40 | O=C(c1ccccc1)C(CN1CCOCC1)c1ccccc1 (stereo not given) | -68.7% (active)
